# In PubChem BioAssay (NCATS):
# Results filed as inconclusive are left out. Values without a mark were called inactive. The source made the active and inactive calls. Calls come from the whole dose curve; as a rule, active = well fitted inhibition curve with a large enough effect; inconclusive = small, poorly fitted or top-dose-only effect; inactive = no such curve, though single readings can be large or run the other way.
# Test: qHTS for Inhibitors of ATXN expression: Validation (AID 588378); note: nearly all actives have a fitted effect of over 75% in size
# Conditions: cell-based ATXN2 expression reporter assay, luminescence; series mostly up to 57.1 µM; activity change, negative = inhibition: at the top concentration
# From the text: Spinocerebellar ataxia type 2 (SCA2) is a multisystem neurodegenerative disease caused by a dominantly-acting mutation leading to expansion of a polyQ domain in the ataxin-2 protein (ATXN2). SCA2 patients develop progressive ataxia and later lose function in other neuronal systems. Prominent parkinsonian signs develop in some patients. Similar to many neurodegenerative disorders, no symptomatic or disease-modifying treatments are known.
# The primary objective of project is to identify compounds inhibiting ATXN2 expression and to test them for efficacy in SCA2 mouse models. To this end, in a collaboration between Dr. Daniel Scoles and scientists at NCGC, a cell-based assay adapted to high-throughput screening has been developed to screen the NIH Molecular Libraries Small Molecule Repository (MLSMR).
# NIH Chemical Genomics Center [NCGC]
# NIH Molecular Libraries Probe Centers Network [MLPCN]
# Assay Submitter (PI): Stefan Pulst and Daniel Scoles, University of Utah
# 4 ul of HEK293-ATXN2-FFLuc cell suspension (TBD cells/microL in phenol-red free DMEM) are dispensed into Greiner white solid bottom 1536-well assay plates, yielding a final well density of TBD cells/well. Plates are incubated for 2 hrs at 37 degrees C in 5% humidified CO2 to allow cell attachment. Compounds are then transferred via Kalypsys pin tool equipped with 1536-pin array (10nl slotted pins, V&P Scientific, San Diego, CA). In addition, duplicate serial dilutions of the control compounds ChemBridge 5553825, a previously identified ATXN2 expression inhibitor, and a known luciferase inhibitor, are pin-transferred. After incubation at 37 degrees C in 5% humidified CO2 for 24 hrs, CellTiter-Fluor reagent (1 ul) (Promega, Madison, WI) is then added and plates are incubated for 30 minutes, before being transferred to a ViewLux high-throughput CCD imager (PerkinElmer), wherein single end-point fluorescence measurements are acquired using the 405 nm excitation/525 nm emission filter set to assess cell viability. Next, Bright-Glo luciferase substrate detection reagent (3 ul) (Promega, Madison, WI) is added to each well and incubated for an additional 5 minutes. Luminescence is then measured on the ViewLux imager equipped with a clear emission filter using a 2 sec exposure.
# % is set by controls: 0 for no effect and ±100 for the full control effect; potency is the fitted concentration of half-maximal effect.
SMILES,"activity change, negative = inhibition",Potency
C[N+]1(C)CCc2cc3c(cc2[C@H]1[C@@H]1OC(=O)c2c1ccc1c2OCO1)OCO3,-4.71%,–
N#C/C(=C/c1ccc(O)c(O)c1)C(N)=S,6.57%,–
CCCN(CCC)CCc1c[nH]c2ccc(C(N)=O)cc12,-16%,–
C=CCN(C1=NCCN1)c1c(Cl)cccc1Cl,-1.15%,–
NCCc1ccc(S(=O)(=O)F)cc1,-18.7%,–
COc1ccc2c(c1O)-c1cccc3c1[C@@H](C2)N(C)CC3,-28.6%,–
CCN1C[C@@]2(COC)C3[C@@H](OC)C4[C@@H]1C3([C@@H]1C[C@]3(O)[C@H](OC(=O)c5ccccc5)[C@@H]1[C@]4(OC(C)=O)[C@@H](O)[C@@H]3OC)[C@H](OC)C[C@H]2O,-7.37%,–
C[C@H](N)CN1CCc2ccc(Br)cc21,–,15.8 µM (active)
NC(CCCCCP(=O)(O)O)C(=O)O (stereo not given),4.97%,–
C/C(O)=C(\C#N)C(=O)Nc1cc(Br)ccc1Br,-3.6%,–
COc1ccc(OC)c(C(O)C(C)N)c1 (stereo not given),-8.58%,–
Clc1ccc(N2CC3CCC(C2)N3)nn1,-19.9%,–
NCCc1c[nH]c2ccc(C(N)=O)cc12,-9.24%,–
CCCN(CCC)C1Cc2cc(OC)c(OC)cc2C1,11.9%,–
N=C(N)c1ccc(CS(=O)(=O)F)cc1,-6.07%,–
C=CCN1CC[C@]23c4c5ccc(O)c4O[C@@H]2/C(=N/N=C2\CC[C@@]4(O)C6Cc7ccc(O)c8c7[C@@]4(CCN6CC=C)[C@@H]2O8)CC[C@@]3(O)C1C5,–,20 µM (active)
CN1CCC(c2c[nH]c3ccc(O)cc23)CC1,-2.53%,–
CP(=O)(O)C1=CCNCC1,-5.79%,–
NC(Cc1cc(O)c(O)cc1O)C(=O)O (stereo not given),-12.5%,–
Clc1cc(I)cc(Cl)c1NC1=NCCN1,-7.38%,–

SMILES,"activity change, negative = inhibition",Potency
NC(C(=O)O)c1cc(=O)[nH]o1 (stereo not given),-4.34%,–
C=CCN1C[C@@H](C)N([C@H](c2ccc(C(=O)N(CC)CC)cc2)c2cccc(OC)c2)C[C@@H]1C,12.8%,–
Cc1o[nH]c(=O)c1CC(N)C(=O)O (stereo not given),1.97%,–
CC(C)NP(=O)(NC(C)C)OP(=O)(NC(C)C)NC(C)C,-5.52%,–
C[N+]1(C)C2CCC1CC(OC(=O)c1c[nH]c3ccccc13)C2 (stereo not given),7.16%,–
COc1ccc2[nH]cc(CCN)c2c1,-28.5%,–
CCCN(CCC)C1CCc2cccc(O)c2C1 (stereo not given),-3.37%,–
CCCN1CC[C@@H]2c3cc(O)ccc3CC[C@@H]21,-14.8%,–
CC(C)(C)c1o[nH]c(=O)c1CC(N)C(=O)O (stereo not given),-6.42%,–
N[C@@]1(C(=O)O)CC[C@@H](C(=O)O)C1,7.95%,–
CCCCCCCCCCCCCC(=O)O[C@@H]1[C@@H](C)[C@@]2(O)[C@@H](C=C(CO)C[C@@]3(O)C(=O)C(C)=C[C@@H]23)C2C(C)(C)[C@@]21OC(C)=O (stereo not given in full),16.7%,–
Cc1cc([C@@H]2CCCN2C)on1,-15.6%,–
C[N+]1(C)CCN(c2ccccc2)CC1,-8.87%,–
N[C@@H](CCl)C(=O)O,-0.27%,–
CCCN(CCC)[C@H]1CCc2c(F)ccc(O)c2C1,-25.4%,–
CCNC(=O)[C@H]1O[C@@H](n2cnc3c(N)ncnc32)[C@H](O)[C@@H]1O,-16.6%,–
CC(N)c1cccc(Cl)c1Cl (stereo not given),-15.2%,–
C=CCN1CC[C@]23c4c5ccc(O)c4O[C@H]2/C(=N/NC(=O)c2ccccc2)CC[C@@]3(O)[C@H]1C5,-4.41%,–
O=C1C=CC(=O)C=C1,0.699%,–
CC(C)(C)c1cc(C=C(C#N)C#N)cc(C(C)(C)C)c1O,–,0.631 µM (active)
